Measured values as given in PubChem BioAssay (NCI).
This is part of a sample that, as a whole, favours compounds with a hit. Of some 79,000 tested, about 15% had one in any assay. Active and inactive are the calls of the source. Rule as the data show it: active = growth inhibition above about 70%; inactive = the rest.

Columns and labels:
[1] = NCI Yeast Anticancer Drug Screen. Data for the rad50 strain (AID 155);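 also: 0% = growth of vehicle-only cultures of the same strain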; settings: S. cerevisiae rad50 strain growth inhibition; at 50.0 µM; hits give high values
In short: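 Relative growth inhibition (compound vs vehicle) was measured in yeast with a defined repair-gene alteration.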

[2] = NCI Yeast Anticancer Drug Screen. Data for the mec2-1 strain (AID 157); settings: S. cerevisiae mec2-1 strain, at 50.0 µM, hits give high values
In short: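 Cells of the genetically defined mec2-1 yeast strain are incubated with test compound. Inhibition of growth is calculated against vehicle-treated controls.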

[3] = NCI Yeast Anticancer Drug Screen. Data for the sgs1 mgt1 strain (AID 161);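 also: 0% = growth of cultures given vehicle only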; settings: S. cerevisiae sgs1 mgt1 strain, at 50.0 µM, hits give high values
In short: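 Genetically altered yeast, compound exposure, growth inhibition relative to vehicle.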

[4] = NCI Yeast Anticancer Drug Screen. Data for the cln2 rad14 strain (AID 165);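 also: 0% = growth equal to vehicle treated cultures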; settings: S. cerevisiae cln2 rad14 strain, at 50.0 µM, hits give high values
In short: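 The screen exposed genetically defined yeast (cln2 rad14) to test compounds and scored growth inhibition relative to vehicle-treated controls.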

[5] = NCI Yeast Anticancer Drug Screen. Data for the bub3 strain (AID 167); settings: S. cerevisiae bub3 mutant strain, at 50.0 µM, hits give high values
In short: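 Screening used yeast with an engineered genetic alteration affecting cell cycle control. Compound-exposed cultures were compared with vehicle cultures, and reduced growth was taken as inhibition.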

[6] = NCI Yeast Anticancer Drug Screen. Data for the mlh1 rad18 strain (AID 175); settings: S. cerevisiae mlh1 rad18 strain growth inhibition; at 50.0 µM; hits give high values
In short: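 Compound-treated yeast growth, normalised to vehicle controls. Strain bears defined DNA repair mutations.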

Measured: growth inhibition

CCCCOB(OCCCC)Oc1c(C(C)(C)C)cccc1C(C)(C)C
inactive: [1] 2.7% | [2] -4.6% | [3] -4.7% | [4] 9.8% | [5] -5.65% | [6] 3.75%

COC(=O)CC1(C)[C@H](O)[C@H]2OC(C)(C)O[C@H]2[C@@H]1O (stereo partly specified)
inactive: [1] 7.7% | [2] -10.6% | [3] -18.2% | [4] -3.25% | [5] -7.5% | [6] 38.2%

COc1ccc(NC(=O)NNS(=O)(=O)c2ccc(C)cc2)cc1
inactive: [1] 10.1% | [2] 6.15% | [3] 6.6% | [4] 4.9% | [5] 13.9% | [6] -36.9%

N#C/C(=C\c1ccccn1)c1ccc(Cl)cc1
inactive: [1] 3.15% | [2] 1.1% | [3] 11.5% | [4] -17.4% | [5] 17.3% | [6] 53.7%

CCON=C1C(C)(C)C(C)(C)C(C)(C)C1(C)C
inactive: [1] -13.4% | [2] 0.2% | [3] -24.6% | [4] 37.4% | [5] -16.1% | [6] -2.05%

NC(=O)N/N=C\CC(O)(C(F)(F)Cl)C(F)(F)Cl
inactive: [1] -33.9% | [2] -29.2% | [3] -15.6% | [4] -1.5% | [5] 3.2% | [6] -3.1%

CC(C)(CC1(C)NC(=O)NC1=O)OCc1ccccc1 (stereo unspecified)
inactive: [1] -0.5% | [2] -30.1% | [3] -14.8% | [4] -24.2% | [5] -45.8% | [6] 1.95%

O=Cc1cccc2[nH]ccc12
inactive: [1] 5.9% | [2] -7.95% | [3] 13% | [4] -4.6% | [5] 7.85% | [6] 3.25%

CC(=O)CC(=O)CC(C)C.CC(=O)CC(=O)CC(C)C.[Cu]
inactive: [1] 17.2% | [2] 17.5% | [3] 6.25% | [4] -16.1% | [5] -3.2% | [6] 37.7%

CCOC(=O)c1c[nH]c2ccc3c(nc(C)n3C)c2c1=O
inactive: [1] -7.95% | [2] -1.05% | [3] -5.2% | [4] 11.9% | [5] -21.4% | [6] -47.5%

Cc1ccc(S(=O)(=O)NNC(=O)c2ccc[nH]2)cc1
inactive: [1] -1.5% | [2] -24.2% | [3] -7.85% | [4] 7.65% | [5] 9.9% | [6] 6.35%

CCN(C(=S)Nc1cccc2ccccc12)c1ccccc1
inactive: [1] -4.05% | [2] -11.3% | [3] 11.7% | [4] 2.4% | [5] -3.65% | [6] -7.9%

C=C1CC23CC[C@H]4[C@@](C)(CCC[C@@]4(C)C(=O)OC4OC(CO)C(O)C(O)C4O)[C@@H]2CC[C@@]1(OC1OC(CO)C(O)C(O)C1OC1OC(CO)C(O)C(O)C1O)C3 (stereo partly specified)
inactive: [1] -6.6% | [2] -38.5% | [3] -38.1% | [4] 25.4% | [5] -39.4% | [6] -16%

CC(c1ccc([N+](=O)[O-])cc1)n1cnc2c(N(CCO)CCO)ncnc21 (stereo unspecified)
inactive: [1] 6.3% | [2] -1.15% | [3] -13.7% | [4] -3.7% | [5] -12.2% | [6] -0.5%

CCOC(=S)SCC(=O)c1ccc(Br)cc1
active: [2] 70.5% | [6] 83.5%
inactive: [1] 67% | [3] 66.8% | [4] -7.5% | [5] 55.2%

O=[N+]([O-])c1ccc(SCN(CSc2ccc([N+](=O)[O-])cc2)Cc2ccccc2)cc1
inactive: [1] -6.35% | [2] -6.85% | [3] -1.2% | [4] -17.4% | [5] 4.65% | [6] -7%

Cc1cc(C)n(/N=C/c2ccccc2)c(=O)c1C#N
inactive: [1] 7.3% | [2] -10.3% | [3] 0.55% | [4] -0.55% | [5] 35.6% | [6] -0.05%

O=C1CC=C2C3CC4N(CCC45c4ccccc4N1C25)C/C3=C\CBr (stereo unspecified)
inactive: [1] -8.45% | [2] -21.8% | [3] -7.95% | [4] 8.15% | [5] 7.2% | [6] -5.95%

Cc1cc([N+](=O)[O-])ccc1NS(=O)(=O)c1ccccc1
inactive: [1] 24.9% | [2] 39.5% | [3] 42.9% | [4] 15.5% | [5] 18.1% | [6] 36.6%

Nc1ncnc2nc(N=Nc3ccc(S(=O)(=O)O)cc3)[nH]c12
inactive: [1] 4.25% | [2] -21.1% | [3] -1.2% | [4] -23.4% | [5] -6.35% | [6] -6.75%

O=C1c2cc(F)ccc2-c2c(F)cc(F)cc21
inactive: [1] 19.9% | [2] -6.4% | [3] -2.1% | [4] 40.5% | [5] -3.85% | [6] -8.8%
